# Results from the supplement of paper PMC6555819.
# Legend:
# Assay in all cases: PBM binding z-score (relative to random genomic background probes); higher = stronger binding; sequences stand for … in GC…GCGATTGACAGCGTAGAATGAAGG
# [1] = test system: FXR:RXRa (NR concentration 270 nM, RXRa partner concentration 90 nM)
# Procedure, shortened: (§1)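 Antibodies against each partner of ligand-free nuclear receptor dimers (one per run) detected binding on custom Agilent 4×180K protein-binding microarrays after 1 h incubation. The double-stranded probes had 34-nt variable regions carrying direct-repeat seeds, single-nucleotide variants, half-site ablations and random human genomic background sequences. Binding z-scores, from regression-normalized fluorescence, use the random background probes as reference.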
# [2] = test system: LXRa:RXRa (NR concentration 270 nM, RXRa partner concentration 90 nM)
# Procedure, shortened: as §1
# [3] = test system: LXRa homodimer (NR concentration 270 nM)
# Procedure, shortened: as §1
# [4] = test system: LXRb:RXRa (NR concentration 270 nM, RXRa partner concentration 90 nM)
# Procedure, shortened: as §1
# [5] = test system: LXRb homodimer (NR concentration 270 nM)
# Procedure, shortened: as §1
# [6] = test system: PPARa:RXRa (NR concentration 270 nM, RXRa partner concentration 90 nM)
# Procedure, shortened: as §1
# [7] = test system: PPARg:RXRa (NR concentration 180 nM, RXRa partner concentration 90 nM)
# Procedure, shortened: as §1
# [8] = test system: PPARg:RXRa 270nM:90nM, anti-RXR (NR concentration 270 nM, RXRa partner concentration 90 nM)
# Procedure, shortened: as §1
# [9] = test system: PPARg:RXRa 30nM:10nM, anti-RXR (NR concentration 30 nM, RXRa partner concentration 10 nM)
# Procedure, shortened: as §1
# [10] = test system: PPARg:RXRa 90nM:30nM, anti-RXR (NR concentration 90 nM, RXRa partner concentration 30 nM)
# Procedure, shortened: as §1
Sequence,PBM binding z-score [1],PBM binding z-score [2],PBM binding z-score [3],PBM binding z-score [4],PBM binding z-score [5],PBM binding z-score [6],PBM binding z-score [7],PBM binding z-score [8],PBM binding z-score [9],PBM binding z-score [10]
TAGCGTAGGTCATTGGGCCAGTATAGTACGCATC,4.93,3.92,0.617,2.84,0.375,4.15,3.75,3.91,1.25,2.52
TCTAGTTGGTCAAAGTTCACACACTCGAAATGCG,3.96,4.54,4.63,3.66,1.36,5.5,9.83,9.2,8.79,9.75
TCAGACAGGTGAAGGTAACTGAGGTACGCAGTCG,1.04,1.01,-0.19,0.598,-0.756,1.2,0.727,1.98,3.74,2.96
CCTAGCCGGCCAGGGTCACTCAAGCATTTCGCTT,2.27,1.64,-0.316,2.03,-0.922,2.97,0.0332,0.958,-0.474,0.121
TATACAGGGTCAAAGGCCAGGGTACGAATGTCGA,6.87,6.23,2.51,4.8,2.5,6.27,8.53,7.29,5.77,6.97
TCATATGGGTAAATGCTAGGTGAAAGTCCGATCT,0.03,0.212,0.0774,0.31,-0.359,0.897,0.667,1.71,2.1,1.91
TCGAGTAGGTTAGTCGGGGCATTCAACCAACATA,0.19,0.112,0.0145,0.776,-0.298,0.929,0.00295,1.16,1.41,1.11
CCTACTTGGCCAAAAAGGTCATTGATGCCGATAA,4.39,4.79,3.93,4.61,1.27,4.7,1.74,3.04,0.755,1.87
TCTATTACTTGATTAGGGCAACCGAAACAGCGGA,0.823,0.881,0.41,0.812,0.945,0.975,0.4,1.9,3.76,2.94
GTACCGAGGTGAATAGGTCGTTGATGAGTAGGCG,1.03,0.978,-0.306,0.874,-0.778,2.68,1.86,2.13,0.147,0.886
TCATATAGGTAAAGGTGTAAGTCGAACGATATGA,0.564,0.266,-0.224,0.356,-0.187,1.81,3.01,3.83,4.04,4.1
ACAGACAGGTGATGAAGGTGACTCAGGCTATCAT,0.202,0.0616,-0.267,0.143,-0.348,0.764,0.82,0.457,-0.1,0.274
CGTCCAAGGTCTTAGGAGGTCAGTGAAGACAGAT,1.69,3.12,0.984,2.03,-0.404,2.28,0.427,1.06,0.0477,0.43
ATATGTAGGTTACATCCGGGTGATTCAGGCTATG,0.452,4.47,0.517,1.64,0.268,3.54,5.24,4.39,1.74,3.56
ACTCGGAGGACAAAAGTCAGAGCTACGCCAGTGA,-0.293,-0.245,-0.424,-0.518,-0.302,0.347,1.41,2.68,0.796,2.08
GCTGCTAGGGCAGGTTGGTCAGCTAACGGGTACG,-0.531,-0.752,-0.652,-1.01,-0.94,-0.594,-0.438,-0.678,-1.11,-1.1
ACAGACAGGTGCGTGAAGGTAACTCAGCTGGACG,-0.446,-0.525,-0.81,-0.869,-0.883,-0.268,0.476,-0.586,-0.564,-0.492
TCTTGTAGATCAATAGAGGTGAAGAAAGTGCGCT,1.02,0.833,-0.122,0.533,-0.232,1.5,0.0312,1.72,2.84,2.21
ACAGACAGGTGTGTGAAGGTAACTCAGCTGGACG,0.0191,-0.00303,-0.46,-0.618,-0.921,-0.347,0.522,-0.0357,-0.212,-0.375

Sequence,PBM binding z-score [1],PBM binding z-score [2],PBM binding z-score [3],PBM binding z-score [4],PBM binding z-score [5],PBM binding z-score [6],PBM binding z-score [7],PBM binding z-score [8],PBM binding z-score [9],PBM binding z-score [10]
ATCTCTAGGTAAAAGTTCACTGAATCCCGAGGAT,1.74,2.79,2.51,1.79,1.07,4.85,8.64,8.64,7.7,9.26
GCTAGTTGGTCAGTAAAAGTTCACACACCGGTCG,0.899,2.22,4.58,1.73,0.297,1.95,0.79,1.98,0.387,1.5
CCTTACGGGTCAAGGTGATAGCACGGGTGGTACG,5.64,3.5,-0.313,2.67,-0.389,4.8,4.43,4.52,1.62,3.34
AGCTCTAGGTAAAGATAGTTCAGTGAATGCAAAT,-0.108,3.76,0.0998,0.693,-0.0126,0.354,0.0941,0.135,-0.22,-0.0707
CCTACTGGGCCAAAGGTCAATGATTCCAATGCTC,4.07,4.39,2.6,4.52,0.165,6.29,12.1,10.4,10,12.8
CAGCCTATGTCAGGGCCAGTATAGGAGGAACGTT,-0.392,-0.569,-0.136,-0.524,-0.259,-0.324,0.129,-0.472,-0.514,-0.506
ATATGTAGGTTACATCCGGGTCAGTCAGGCTATG,1.08,2.95,0.519,1.74,0.572,3.66,5.53,4.69,2.14,3.86
GATACAGGGTCAGCTAAAGGCCAGAGTATGGAAA,4.35,2.74,-0.339,2.43,-0.758,4.67,4.07,3.58,0.882,2.24
GCTATTAGTTGAAGGGGCAACCGAATGATTCTCG,-0.0427,-0.304,-0.118,0.151,-0.16,0.84,0.924,2.1,0.49,1.65
CTCGAAAGGTCGTGCTCAGGCGAGTATACCAAAC,5,3.56,-0.183,2.93,-0.132,5.03,2.05,3.49,0.448,1.95
CAAACTAGGTCAAGGTCAAAGGCGGTTTGTGCCA,6.43,5.36,3.25,4.34,1.01,5.91,9.82,8.02,6.66,8.34
CAAACTAGGGCACGAAAGGTCAAAGTCGAATGAC,5.64,6.93,6.08,5.54,1.5,6.49,8.39,7.22,5.17,7.03
CCTTACGGGTCACTCCACGTTATAGCATCGGAGT,4.04,3.03,0.131,2.58,0.341,4.28,3.02,3.29,1.1,2.31
CGTCACAGTTCAACTAAGGTAACGTAAAGCACGC,3.5,3.37,1.17,2.07,0.36,3.14,1.61,1.49,0.576,0.859
ACTCGGAGGACAAAGGCCAGAGCTACGCCAGTGA,-0.254,-0.622,-0.482,-1.08,-0.835,0.196,1.47,2.38,0.441,1.97
ACATGTAGGTTACATCCGGGTCATTCAGGCTATG,2.53,4.55,1.49,3.15,1.14,4.15,4.27,3.99,1.47,2.91
ATCGAAAGGTAGAAGGTGAGTATACCCACCCGAA,0.00191,0.0493,-0.115,-0.132,0.0948,1.26,1.3,1.72,0.876,1.03
CCGACTGGGGCATATGGTTACCATAAGCCAGCCC,-0.611,-0.598,-0.857,-0.657,-1.1,0.208,1.47,1.94,0.491,1.32
GCAGACAGGTGAAACCCAGGTAACTCAGGGTGGC,0.292,-0.00475,-0.738,-0.364,-0.909,0.818,0.657,-0.0881,-0.673,-0.524
